Screen size: about 310,000 compounds; about 14,000 (4.5%) showed an effect of 50% or more. The effect is printed as a negative number. Only a selection was taken, and strong results are over-represented in it overall.
target: human ether-à-go-go-related gene (hERG) potassium channel (human, UniProt Q12809); experiment: primary screen, population patch clamp on CHO cells stably expressing hERG; higher = less effect of the substance
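Also: peak tail current of the secondary pulse compared with the same well before compound.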

Chain of human ether-à-go-go-related gene (hERG) potassium channel (Q12809 whole entry, looked up): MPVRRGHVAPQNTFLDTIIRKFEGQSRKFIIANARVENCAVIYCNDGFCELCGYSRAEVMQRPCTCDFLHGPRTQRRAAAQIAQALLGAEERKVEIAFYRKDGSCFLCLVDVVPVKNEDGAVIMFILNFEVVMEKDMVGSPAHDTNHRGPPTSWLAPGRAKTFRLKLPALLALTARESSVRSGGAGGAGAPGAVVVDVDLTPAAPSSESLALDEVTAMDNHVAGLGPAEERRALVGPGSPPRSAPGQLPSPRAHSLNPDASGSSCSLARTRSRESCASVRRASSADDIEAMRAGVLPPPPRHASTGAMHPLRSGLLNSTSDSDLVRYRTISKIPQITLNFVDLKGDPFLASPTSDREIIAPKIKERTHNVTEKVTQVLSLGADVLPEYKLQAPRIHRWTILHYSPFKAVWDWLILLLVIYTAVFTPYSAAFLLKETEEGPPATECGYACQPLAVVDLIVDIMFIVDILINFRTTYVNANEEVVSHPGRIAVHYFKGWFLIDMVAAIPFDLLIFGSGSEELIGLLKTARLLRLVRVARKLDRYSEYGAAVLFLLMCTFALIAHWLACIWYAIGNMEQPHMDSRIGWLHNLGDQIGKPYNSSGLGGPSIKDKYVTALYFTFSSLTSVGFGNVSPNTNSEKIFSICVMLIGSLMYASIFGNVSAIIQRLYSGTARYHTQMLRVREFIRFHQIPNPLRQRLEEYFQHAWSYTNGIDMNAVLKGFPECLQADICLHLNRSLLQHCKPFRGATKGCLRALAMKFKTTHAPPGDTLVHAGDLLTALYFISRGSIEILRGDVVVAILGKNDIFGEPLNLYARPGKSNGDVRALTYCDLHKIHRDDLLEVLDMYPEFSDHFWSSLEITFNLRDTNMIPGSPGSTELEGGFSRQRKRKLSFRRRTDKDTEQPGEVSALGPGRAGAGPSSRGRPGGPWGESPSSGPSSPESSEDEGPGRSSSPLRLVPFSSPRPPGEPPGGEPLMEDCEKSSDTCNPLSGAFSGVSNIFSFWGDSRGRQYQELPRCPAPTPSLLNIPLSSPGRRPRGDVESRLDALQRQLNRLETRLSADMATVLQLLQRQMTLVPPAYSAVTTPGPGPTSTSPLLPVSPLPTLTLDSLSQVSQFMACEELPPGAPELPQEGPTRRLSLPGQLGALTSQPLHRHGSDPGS

First: COc1ccc(NC2CCCN(C(=O)c3ccc(C(C)=O)s3)C2)cc1 (centres unmarked)
Second: Cc1ccc(NC(=O)c2nc[nH]c2C(=O)N2CCc3ccccc3C2)cc1
The “hERG current change (%, negative = inhibition) at 10uM” value of the first is lower: 16.1% for the first, 18.8% for the second.

Going from `O=C(CSc1ccc(-c2ccc(F)cc2)nn1)N1CCOCC1` to `CCOC(=O)N1CCN(C(=O)CSc2ccc(-c3ccncc3)nn2)CC1`, the “hERG current change (%, negative = inhibition) at 10uM” value rises from -17.4% to -0.414%.

First: COc1cc(/C=N/N2CCN(c3ccccc3)CC2)cc(OC)c1OC(C)=O
Second: O=C(Nc1ccccc1N1CCN(c2ccccc2)CC1)c1ccccc1
The “hERG current change (%, negative = inhibition) at 10uM” value of the first is lower: -39.4% for the first, 8.61% for the second.

Going from `O=C(Nc1ccccc1Cl)O/N=C(/c1ccccc1)c1ccccn1` to `COc1ccccc1NC(=O)CSc1ncn(-c2ccccc2)n1`, the “hERG current change (%, negative = inhibition) at 10uM” value falls from 6.47% to -41.1%.

First: CNC(=O)CCc1[nH]c2ccccc2c1Sc1ccccc1
Second: NC(=S)Nc1cc2ccccc2c2ccccc12
The “hERG current change (%, negative = inhibition) at 10uM” value of the first is lower: 4.85% for the first, 6.65% for the second.

Going from `Cc1cc(C)cc(OCC(=O)N2N=C(c3cccnc3)CC2(O)C(F)(F)F)c1` (centres unmarked) to `Cc1cc(C)c(C(=O)OCC(=O)NC(=O)c2ccccc2)c(C)c1`, the “hERG current change (%, negative = inhibition) at 10uM” value rises from -15.3% to 11.9%.

Compared with `COc1ccc(NC(=O)N(Cc2ccc(C)cc2)Cc2cccnc2)c(OC)c1`, `COc1ccc(C(=O)NC(=S)NC(C)c2ccccc2)cc1` (centres unmarked) is higher in “hERG current change (%, negative = inhibition) at 10uM” value: -10.6% for the first, 21.8% for the second.

Going from `COc1ccccc1S(=O)(=O)Cc1ccc(C(=O)NCCN2CCCC2)o1` to `COc1ccccc1S(=O)(=O)Cc1ccc(C(=O)NCCN2CCCCCC2)o1`, the “hERG current change (%, negative = inhibition) at 10uM” value rises from -8.12% to 2.78%.

Compared with `COc1ccccc1S(=O)(=O)Cc1ccc(C(=O)NCCCN2CCN(c3ccc(F)cc3)CC2)o1`, `N#Cc1nc(Cc2cccc3ccccc23)oc1NCCCN1CCOCC1` is higher in “hERG current change (%, negative = inhibition) at 10uM” value: -79.2% for the first, -26.3% for the second.

Compared with `Cc1cccc(N2C(=O)C(O)=C(C(=O)c3cccs3)C2c2ccc(F)cc2)n1` (centres unmarked), `Cc1ccccc1-n1cnc2cc(NCc3cccs3)ccc21` is lower in “hERG current change (%, negative = inhibition) at 10uM” value: 14.9% for the first, -31% for the second.

Going from `O=C(NNS(=O)(=O)c1ccccc1)C1CCCCC1` to `O=C(O)C1CCN(S(=O)(=O)c2ccc(Oc3ccccc3)cc2)CC1`, the “hERG current change (%, negative = inhibition) at 10uM” value rises from 6.38% to 17.8%.

First: N#Cc1nc(COc2ccccc2)oc1NCCCn1ccnc1
Second: N#Cc1nc(Cc2ccccc2)oc1NCCCn1ccnc1
The “hERG current change (%, negative = inhibition) at 10uM” value of the first is lower: -50% for the first, -31.5% for the second.

Going from `N#Cc1nc(Cc2cccc3ccccc23)oc1NCCCn1ccnc1` to `N#Cc1nc(-c2ccccc2)oc1NCCCn1ccnc1`, the “hERG current change (%, negative = inhibition) at 10uM” value rises from -71% to -27.5%.

Compared with `N#Cc1nc(COc2ccc(Br)cc2)oc1NCCN1CCOCC1`, `N#Cc1nc(COc2ccc(F)cc2)oc1NCCN1CCOCC1` is higher in “hERG current change (%, negative = inhibition) at 10uM” value: -56.6% for the first, -12.9% for the second.

First: Cc1ccc(OCc2nc(C#N)c(NCCCn3ccnc3)o2)cc1
Second: N#Cc1nc(COc2ccc(Br)cc2)oc1NCCCn1ccnc1
The “hERG current change (%, negative = inhibition) at 10uM” value of the first is higher: -56% for the first, -63.2% for the second.

First: COc1ccc(OCc2nc(C#N)c(NCCCn3ccnc3)o2)cc1
Second: N#Cc1nc(COc2ccc(F)cc2)oc1NCCCn1ccnc1
The “hERG current change (%, negative = inhibition) at 10uM” value of the first is higher: -43.4% for the first, -64.2% for the second.

First: N#Cc1nc(-c2ccc(OCc3ccccc3Cl)cc2)oc1NCCCn1ccnc1
Second: N#Cc1nc(-c2ccc(OCc3ccccc3)cc2)oc1NCCCn1ccnc1
The “hERG current change (%, negative = inhibition) at 10uM” value of the first is lower: -13% for the first, -1.96% for the second.

Compared with `COc1ccccc1OCc1nc(C#N)c(NCCCn2ccnc2)o1`, `N#Cc1nc(COc2ccccc2F)oc1NCCCn1ccnc1` is lower in “hERG current change (%, negative = inhibition) at 10uM” value: 6.7% for the first, -42.5% for the second.

Going from `Cc1ccc(-c2nc(C#N)c(NCCCn3ccnc3)o2)cc1` to `N#Cc1nc(-c2ccc(F)cc2)oc1NCCCn1ccnc1`, the “hERG current change (%, negative = inhibition) at 10uM” value falls from -21.9% to -49.3%.

Compared with `N#Cc1nc(COc2ccccc2)oc1NCCN1CCOCC1`, `N#Cc1nc(Cc2cccc3ccccc23)oc1NCCN1CCOCC1` is lower in “hERG current change (%, negative = inhibition) at 10uM” value: -11.3% for the first, -20.3% for the second.

Compared with `Cc1csc(C(C#N)C(=O)c2ccncc2)n1` (centres unmarked), `N#C/C(C(N)=O)=C1/CCc2ccccc2N1` is lower in “hERG current change (%, negative = inhibition) at 10uM” value: 19.2% for the first, -9.51% for the second.

Going from `CCN(CC)c1ccc(N=Cc2c(O)[nH]c(=O)[nH]c2=O)cc1` to `CCc1ccc[n+](-c2[nH]c(=O)sc2/C=N/N=C(\N)[O-])c1`, the “hERG current change (%, negative = inhibition) at 10uM” value falls from -1.25% to -10%.

First: COC(=O)C1=CNC=C(C(=O)OC)C1c1ccc(Cl)cc1
Second: COc1cc(/C=N/NC(=O)COc2ccc(-n3cnnn3)cc2)ccc1OCC(N)=O
The “hERG current change (%, negative = inhibition) at 10uM” value of the first is lower: -8.91% for the first, 17.3% for the second.

Going from `COCCN(C(=O)COC(=O)c1cnc(C)cn1)c1c(N)n(Cc2ccccc2)c(=O)[nH]c1=O` to `CCCCCN(C(=O)COC(=O)COc1c(C)cc(C)cc1C)c1c(N)n(CCCC)c(=O)[nH]c1=O`, the “hERG current change (%, negative = inhibition) at 10uM” value falls from -4.85% to -14.4%.

First: Cc1cc(Nc2ccc(O)cc2)n2c(nc3ccccc32)c1C#N
Second: N#Cc1ccccc1/C=N/Nc1nc(-c2ccccc2)c2cc(Br)ccc2n1
The “hERG current change (%, negative = inhibition) at 10uM” value of the first is higher: 16.6% for the first, -67.4% for the second.

First: CCOC(=O)Nc1ccc2c(c1)Sc1ccccc1N2C(=O)CCN1CCOCC1
Second: COc1ccc(-c2nc(C#N)c(NCCCN3CCOCC3)o2)cc1
The “hERG current change (%, negative = inhibition) at 10uM” value of the first is lower: -17.6% for the first, -13% for the second.

Going from `N#Cc1nc(-c2ccco2)oc1NCCCN1CCOCC1` to `N#Cc1nc(-c2ccco2)oc1NCCN1CCOCC1`, the “hERG current change (%, negative = inhibition) at 10uM” value rises from -54.9% to 7.46%.

First: N#Cc1nc(-c2ccc(F)cc2)oc1NCCN1CCOCC1
Second: Cc1ccc(-c2nc(C#N)c(NCCN3CCCCC3)o2)cc1
The “hERG current change (%, negative = inhibition) at 10uM” value of the first is higher: -0.823% for the first, -55.8% for the second.

Compared with `N#Cc1nc(-c2ccc(OCc3ccc(Cl)cc3)cc2)oc1NCCCn1ccnc1`, `N#Cc1nc(-c2cccc3ccccc23)oc1NCCN1CCCCC1` is lower in “hERG current change (%, negative = inhibition) at 10uM” value: 5.77% for the first, -36.2% for the second.

First: N#Cc1nc(Cc2cccc3ccccc23)oc1NCCN1CCCCC1
Second: O=C(CSc1ncccn1)NCc1ccccc1Cl
The “hERG current change (%, negative = inhibition) at 10uM” value of the first is lower: -60.3% for the first, -2.63% for the second.

Compared with `CC(C)C[C@@H](CO)N(Cc1ccccc1)S(=O)(=O)N(Cc1ccccc1)[C@@H](CO)CC(C)C`, `O=C(CCc1ccccc1)Nc1cc(NC(=O)CCc2ccccc2)cc(C(=O)O)c1` is lower in “hERG current change (%, negative = inhibition) at 10uM” value: 7.47% for the first, -22% for the second.

Going from `COc1ccc(C(C(=O)NCCC(C)C)N(CCO)C(=O)c2snc(C(N)=O)c2N)cc1` (centres unmarked) to `CCNc1nc(NCC)nc(N/N=C/c2ccc(OC)cc2)n1`, the “hERG current change (%, negative = inhibition) at 10uM” value rises from -1.26% to 6.24%.

First: O=C1C(=O)N(CCc2c[nH]c3ccccc23)C(c2cccnc2)/C1=C(/O)c1ccccc1 (centres unmarked)
Second: N#Cc1ccccc1/C=N/Nc1nc(-c2ccccc2)c2cc(Cl)ccc2n1
The “hERG current change (%, negative = inhibition) at 10uM” value of the first is higher: 2.24% for the first, -46.3% for the second.

Going from `C=C1C(=O)O[C@H]2C1CC[C@@](C)(O)C13C=CC(C)(C21)C1(C3)C(=O)O[C@@H]2C3C(C)=CCC3[C@](C)(O)C[C@H](OC(C)=O)C21` (some centres unmarked) to `CC1=C(C(=O)NCCN2CCN(C)CC2)C2(CCC(C)CC2)OC1=O` (centres unmarked), the “hERG current change (%, negative = inhibition) at 10uM” value rises from 2.81% to 6.17%.

First: CCNc1nc(NCC)nc(N/N=C/c2ccccc2)n1
Second: CCNc1nc(NCC)nc(N/N=C/c2ccc(Br)cc2)n1
The “hERG current change (%, negative = inhibition) at 10uM” value of the first is higher: 4.81% for the first, -74.6% for the second.

Compared with `Cc1cc(N/N=C/c2ccc([N+](=O)[O-])o2)nc2ccccc12`, `Cc1ccc2nc(N/N=C\c3ccc([N+](=O)[O-])o3)nc(-c3ccccc3)c2c1` is lower in “hERG current change (%, negative = inhibition) at 10uM” value: 1.15% for the first, -72.6% for the second.

Compared with `Cc1ccc2nc(N/N=C/c3ccccc3F)nc(-c3ccccc3)c2c1`, `O=[N+]([O-])c1ccc(/C=N/Nc2nc(-c3ccccc3)c3cc(Br)ccc3n2)o1` is lower in “hERG current change (%, negative = inhibition) at 10uM” value: 0.778% for the first, -4.84% for the second.

Going from `CCNc1nc(NCC)nc(N/N=C/c2ccc([N+](=O)[O-])o2)n1` to `Cc1cc(C)nc(N/N=C/c2ccc([N+](=O)[O-])o2)n1`, the “hERG current change (%, negative = inhibition) at 10uM” value rises from -50.8% to 2.14%.

Compared with `O=[N+]([O-])c1ccc(/C=N/Nc2nc(N3CCCC3)nc(N3CCCC3)n2)o1`, `CCCN1CCN(C(=S)Nc2ccc([N+](=O)[O-])cc2)CC1` is lower in “hERG current change (%, negative = inhibition) at 10uM” value: 1.41% for the first, -52.1% for the second.

Going from `CC(Sc1nc(N)cc(=O)[nH]1)C(=O)NC1CCCCC1` (centres unmarked) to `CCCN1CCC(NC(=O)Nc2ccc([N+](=O)[O-])cc2)CC1`, the “hERG current change (%, negative = inhibition) at 10uM” value falls from -4% to -32.2%.

Compared with `CCOc1ncccc1C(=O)Nc1ccc(S(=O)(=O)Nc2nc(C)cc(C)n2)cc1`, `O=C(CN1C(=O)C2CC=CCC2C1=O)Nc1ccc(S(=O)(=O)NC2=NCCCCC2)cc1` (centres unmarked) is lower in “hERG current change (%, negative = inhibition) at 10uM” value: 2.16% for the first, 1.02% for the second.

First: Cc1ccc(-c2ccc(CO)o2)cc1N
Second: CN1CCN(C(=S)Nc2ccc([N+](=O)[O-])cc2)CC1
The “hERG current change (%, negative = inhibition) at 10uM” value of the first is higher: 9.48% for the first, -23.1% for the second.

First: CCN1C(=O)C(=C2C=C(C)N(Cc3ccco3)C(C)=C2)C(=O)N(CC)C1=S
Second: CCCCC(=O)Nc1nnc(-c2ccco2)o1
The “hERG current change (%, negative = inhibition) at 10uM” value of the first is lower: -35% for the first, -0.241% for the second.

Going from `CCN1CCN(C(=S)Nc2ccc([N+](=O)[O-])cc2)CC1` to `CCCN1CCC(NC(=S)Nc2ccc([N+](=O)[O-])cc2)CC1`, the “hERG current change (%, negative = inhibition) at 10uM” value falls from -26.6% to -52.6%.

`CCCN1CCC(NC(=S)Nc2ccc(S(N)(=O)=O)cc2)CC1` was tested, and the “hERG current change (%, negative = inhibition) at 10uM” value was 10.7%.

Reference: publication PMC4336329 (PLoS ONE, 2015)
